Source: PubChem BioAssay (several laboratories)
Compounds with a hit are over-represented: about 4.7% of the library has one in this group of screens.
RecA intein inh: Mtb RecA intein splicing inhibitors, primary screen, biochemical, fluorescence, HTS; inhibition, % (test concentration not listed); 0.75% of 290,000 active; cell-free RecA intein splicing; in the data active means inhibition above about 30%;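 further: 0% = vehicle wells and 100% = reference inhibitor control wells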
VHR inh abs: VHR1 phosphatase inhibitors, primary screen, biochemical, absorbance, uHTS | Dual specificity protein phosphatase 3 (Homo sapiens), P51452 | recombinant VHR phosphatase, pNPP absorbance | inhibition, % at 13.3 µM | 0.52% of 290,000 active; in the data active means inhibition above about 50%
Target sequence (P51452 whole entry, looked up): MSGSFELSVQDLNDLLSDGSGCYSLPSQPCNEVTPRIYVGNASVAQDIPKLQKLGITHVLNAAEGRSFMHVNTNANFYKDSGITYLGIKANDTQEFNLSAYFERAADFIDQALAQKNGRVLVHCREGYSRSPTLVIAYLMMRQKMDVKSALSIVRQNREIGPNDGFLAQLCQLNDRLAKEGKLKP
GDH-TPI counter: GDH-TPI coupling enzyme inhibitors, primary screen, artefact control for M. tuberculosis FBA inhibitor project, biochemical, absorbance, full deck | inhibition, % at 4.8 µM | GDH-TPI coupled enzyme counterscreen, NADH absorbance | 1.2% of 360,000 active;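 further: 0% = DMSO wells and 100% = wells lacking the enzyme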
CCHF vOTU inh-1: CCHFV vOTU protease inhibitors, primary screen, biochemical, Pep-AMC substrate, fluorescence; inhibition, % at 11.5 µM; 0.55% of 370,000 active; AID 651958, 2012; further: 0% = vehicle wells with enzyme and 100% = no enzyme wells
SARS 3CLpro inh: SARS-CoV 3CLpro protease inhibitors, primary screen, biochemical, quenched FRET; Replicase polyprotein 1ab (Severe acute respiratory syndrome coronavirus), P0C6X7; recombinant SARS-CoV 3CLpro, quenched FRET peptide cleavage; inhibition, % at 6 µM; 0.14% of 290,000 active; AID 1706, 2009; in the data active means inhibition above about 12%
FBA Mtb inh: Mtb FBA enzyme inhibitors, primary screen, biochemical, fluorescence, strain H37Rv; 2.3% of 360,000 active; purified M. tuberculosis FBA, fluorescence read-out; Fructose-bisphosphate aldolase (Mycobacterium tuberculosis (strain ATCC 25618 / H37Rv)), …; AID 588726, 2011; inhibition, % at 1 µM; in the data active means inhibition above about 27%;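 further: 0% = vehicle and 100% = reference inhibitor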
CCHF vOTU inh-2: CCHFV vOTU protease inhibitors, confirmation, biochemical, Pep-AMC substrate, fluorescence | shares compounds with CCHF vOTU inh-1 | Recombinant CCHFV vOTU | inhibition, % at 11.5 µM | 17% of 1,900 active
An asterisk follows results filed as active; nt = no result given. Unless noted, no stated cut-off is given here; in the data, active means inhibition above about 30%; inactive means the rest.

SMILES | RecA intein inh | VHR inh abs | GDH-TPI counter | CCHF vOTU inh-1 | SARS 3CLpro inh | FBA Mtb inh | CCHF vOTU inh-2
O=C(NNc1cccc(Cl)n1)Nc1ccc(Cl)cc1 | 8.0 | 0.0 | 0.9 | 42.1* | 1.2 | -0.2 | -15.9
CCCCOCCCNC(=O)C[C@H]1C[C@@]2(C(=O)OC)C(=C[C@H](C(C)(C)C)O[C@@H]2C)N(Cc2ccc(Cl)cc2Cl)C1=O | nt | nt | nt | 38.7* | nt | nt | 7.2
N#C/C(=N\Nc1cccc(Cl)c1)C(=O)c1ccccc1 | -1.2 | 24.5 | 29.2 | 34.9* | 8.8 | -13.7 | -2.7
O=C(Nc1nnc([C@@H]2C[C@H](O)[C@@H](CO)O2)s1)c1cccc2ccccc12 | nt | nt | 8.8 | 9.8 | nt | 4.3 | nt
COc1ccc(-c2cc(-c3ccc(F)cc3)nc(N3CCN(C)CC3)n2)cc1 | 0.4 | nt | -4.2 | -1.4 | 1.1 | 5.3 | nt
O=[N+]([O-])c1ccc(C[n+]2cccc3ccccc32)cc1 | 1.5 | 24.4 | 12.9 | -9.8 | -1.6 | -3.6 | nt
Nc1c(-c2ccccc2)c(CSc2nc3ccccc3[nH]2)nn1-c1ccc(Cl)cc1 | 15.8 | 11.9 | 3.8 | 11.9 | -3.0 | -4.9 | nt
Cc1sc(=NC(=O)c2ccco2)n(C)c1-c1ccc(F)cc1 | -1.7 | 27.6 | 26.0 | 9.8 | 0.3 | -1.6 | nt
CC(=O)C1C(=O)c2c(cccc2[N+](=O)[O-])C1=Nc1ccccc1C (configuration not stated) | -4.2 | 19.4 | nt | -12.4 | -1.2 | nt | nt
O=C1N=C(N2C=CC(=C3C=CNC=C3)C=C2)/C(=C/N=NC(=O)c2ccccc2)S1 | 0.0 | 20.4 | 10.1 | 40.9* | -4.0 | -7.0 | -4.3
CC(NC(=O)Nc1ccc(O)cc1)(C(F)(F)F)C(F)(F)F | -6.3 | 17.6 | 3.9 | 52.1* | 2.8 | -0.9 | -2.4
COc1ccc(N2CCN(S(=O)(=O)CCNC(=O)/C=C/c3ccc4c(c3)OCO4)CC2)cc1 | -5.3 | nt | 8.3 | 6.9 | nt | 6.0 | nt
CC(C)C[C@H]1COc2cc(Br)ccc2S(=O)(=O)N1Cc1ccc(F)cc1F | nt | nt | nt | 9.3 | nt | nt | nt
Cc1cc2oc(=O)c(CC(=O)NCCCN(C)C)c(C)c2c2occ(C(C)(C)C)c12 | -0.2 | 13.3 | nt | nt | -4.0 | nt | nt
COc1cccc(C(=O)Nc2cc(C)nn2-c2ccccc2)c1OC | -2.2 | 41.5 | 0.4 | 7.7 | -1.4 | -0.7 | nt
CC(C)(C)c1ccc(S(=O)(=O)Nc2ccc(C(O)(C(F)(F)F)C(F)(F)F)cc2)cc1 | nt | nt | -11.3 | 48.7* | nt | -2.3 | 10.3
CC(=O)Oc1ccc(-c2csc(Nc3ccccn3)n2)cc1 | nt | nt | 8.0 | 42.1* | nt | -3.8 | -1.9
Cc1cc(NS(=O)(=O)c2ccc(NC(=O)c3oc4ccccc4c3C)cc2)no1 | 2.1 | -14.7 | 15.7 | 31.1* | 3.9 | 1.3 | -5.2
CCOC(=O)C1=C(CC)Nc2ccccc2N/C1=N\S(=O)(=O)c1ccc(C(=O)OCC)cc1 | 3.0 | 11.0 | 6.2 | 30.2* | -1.5 | 0.6 | 5.5
CCCCN1C(C(=O)Nc2ncccn2)=C(O)c2ccccc2S1(=O)=O | -0.6 | -15.3 | 11.2 | 9.2 | 1.0 | 7.7 | nt
COc1ccc(OC)c(NC(=O)C(=O)NNC(=O)COc2ccc(Br)cc2C)c1 | -3.2 | 29.7 | 3.8 | 2.2 | 0.8 | 0.9 | nt
O=C(C[C@@H]1C/C=C/CCCC(=O)O[C@H](c2ccccc2)CNC1=O)N[C@H](CO)Cc1ccccc1 | nt | nt | -7.9 | 30.8* | nt | 1.9 | -25.2
COc1ccc(OCC(=O)NC(=S)Nc2ccc3c4c(cccc24)CC3)cc1 | 0.3 | 25.8 | 8.8 | 29.9* | -0.5 | -4.8 | 2.3
COC(=O)[C@]12CCCCC=C1N(CCc1ccc(OC)c(OC)c1)C(=O)[C@H](CC(=O)NCCCN1CCCC1=O)C2 | nt | nt | nt | -3.8 | nt | nt | nt
